# Data: PubChem BioAssay AID1851 (National Center for Advancing Translational Sciences (NCATS), 2009)
# The campaign covered roughly 16,000 compounds. About 5,800 (36%) were called active. Not shown: some 23% with an inconclusive outcome. Calls come from the whole dose curve; as a rule, active = well fitted curve in the direction sought with a large enough effect; inconclusive = small, poorly fitted or top-dose-only effect, or effect the other way; inactive = no such curve, though single readings can be large or run the other way. This is one part of the list.
# Target: Cytochrome P450 2C19 (Homo sapiens) (UniProt P33261)
# Assay: Cytochrome panel assay with activity outcomes
# Settings: recombinant CYP, pro-luciferin dealkylation, luminescence, p450-cyp2c19; series mostly up to 57.1 µM
# % is set by controls: 0 for no effect and ±100 for the full control effect.
# Sequence of Cytochrome P450 2C19 (Homo sapiens) (P33261 whole entry, looked up): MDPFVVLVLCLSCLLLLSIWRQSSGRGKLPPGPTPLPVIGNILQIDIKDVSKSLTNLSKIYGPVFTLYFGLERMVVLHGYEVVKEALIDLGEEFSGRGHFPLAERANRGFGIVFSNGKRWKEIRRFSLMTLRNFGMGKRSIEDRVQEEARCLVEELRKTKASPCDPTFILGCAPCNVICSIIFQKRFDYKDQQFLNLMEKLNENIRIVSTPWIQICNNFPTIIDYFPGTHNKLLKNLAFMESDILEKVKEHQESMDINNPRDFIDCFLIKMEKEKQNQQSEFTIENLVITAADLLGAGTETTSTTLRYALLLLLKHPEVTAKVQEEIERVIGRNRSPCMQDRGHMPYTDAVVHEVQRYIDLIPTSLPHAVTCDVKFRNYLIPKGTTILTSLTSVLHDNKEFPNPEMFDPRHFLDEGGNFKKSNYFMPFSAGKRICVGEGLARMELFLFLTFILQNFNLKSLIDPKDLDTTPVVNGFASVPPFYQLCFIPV
Compound,AC50,"activity, negative = inhibition"
CCC(=O)NC(NC(=O)CC)C(Cl)Cl,inactive,
C=CCn1c(Cc2c[nH]c3ccccc23)nnc1SCC(=O)NCc1ccccc1,25.1 µM (active),
COC(=O)[C@@]1(Cc2ccc(F)cc2)[C@@H]2C(=CC(=O)[C@H]2CC(=O)C(=O)N(C)C)CN1C(=O)c1ccccc1,25.1 µM (active),
CO/N=C/c1ccc(N2CCN(C(=O)c3ccc(Cl)cc3Cl)CC2)c([N+](=O)[O-])c1,5.01 µM (active),
CCN(CC)CCNc1ccc(CO)c2sc3ccccc3c(=O)c12,inactive,
COc1ccc(-n2c(=O)c(-c3ccc(F)cc3)nc3cnc(N4CCOCC4)nc32)cc1,inactive,
CN(C)CCN(Cc1cccs1)c1ccccn1,inactive,
CC1=C(\C=C/C(C)=C/C=C\C(C)=C\C(=O)O)C(C)(C)CCC1,5.01 µM (active),
CCn1c(CSCc2ccc(C)cc2)nnc1SCC(=O)NCc1ccccc1,14.1 µM (active),
COc1ccc(OCC(=O)NNC(=O)c2ccc(-c3ccccc3)cc2)cc1,inactive,
Cc1ccccc1CS(=O)(=O)Cc1ccc(C(=O)NCc2cccnc2)o1,3.55 µM (active),
N#CCCn1cc(/C=N/O)c(-c2ccc(Cl)cc2)n1,7.94 µM (active),
Cc1nonc1NC(=O)N1CCCC1,inactive,
C#CCOC(=O)Nc1ccc(=O)n(Cc2c(Cl)cccc2Cl)c1,1.58 µM (active),
O=C(CCNC(=O)Cn1cnc2ccccc2c1=O)NCC1COc2ccccc2O1 (configuration not stated),28.2 µM (active),
FC(F)(F)c1ccccc1-c1nc(N2CCOCC2)c2ccccc2n1,15.8 µM (active),
CCN(CC)S(=O)(=O)c1cc(C(=O)Nc2ccccc2C(=O)O)ccc1OC,inactive,
CCOc1c2ccc(C(=O)NCc3cc(C(F)(F)F)cc(C(F)(F)F)c3)cc2nn1C,28.2 µM (active),
CN(C)c1ccc(-c2nccc(NCc3ccccc3)n2)cc1,25.1 µM (active),
CCC/C=C(\CCC)C(NS(=O)(=O)c1ccccc1)c1ccc(C(F)(F)F)cc1 (configuration not stated),7.94 µM (active),
Cc1ccc(CNC(=O)CN2C(=O)COc3ccc(C)cc32)cc1,2.82 µM (active),
CN(C)c1ccc(-c2ccc3ncnc(NCc4ccccc4)c3c2)cc1,7.94 µM (active),
CSc1ccc(CNc2ccccc2)cc1,0.631 µM (active),

Compound,AC50,"activity, negative = inhibition"
O=C(CSc1nnc(-c2ccccn2)n1Cc1ccco1)Nc1ccc2c(c1)OCO2,6.31 µM (active),
CCCCSc1nnc(-c2ccc(C)cc2)n1C,14.1 µM (active),
Clc1cccc(C=NC=Nc2cccc(Cl)c2)c1,10 µM (active),
CO[C@@H]1COC(=O)C/C=C\[C@@H](C)[C@@H]2C=C[C@H](O)[C@@H](COC(=O)CCC[C@H]1C)O2,,-8.99% [at 11.4 µM] (inactive)
CC(=O)O[C@]1(C)N=NC2(CCCCC2)O1,,5.37% [at 11.4 µM] (inactive)
O=C(CSc1n[nH]c(-c2ccccc2O)n1)N1CCCc2ccccc21,2.51 µM (active),
COc1ccc(CNc2ncnc3ccc(-c4ccc(C(=O)N(C)C)cc4)cc23)c(OC)c1,15.8 µM (active),
NCC(=O)Nc1ccc(Cl)cc1C(=O)c1ccc[nH]1,,-10.9% [at 11.4 µM] (inactive)
Cc1cccc(CNc2ncncc2-c2ccccc2Cl)c1,1 µM (active),
COc1ccccc1CN1CCCC2(CCN(S(C)(=O)=O)CC2)C1,inactive,
COCCNc1nc(-c2c(C)noc2C)nc2ccccc12,inactive,
CCC/C=C(\CCC)C(NS(=O)(=O)c1ccc(Cl)cc1)c1ccccc1 (configuration not stated),0.398 µM (active),
CN1CCN(C2=Nc3ccccc3Oc3ccc(Cl)cc32)CC1,inactive,
CC1=CC(=C2C(=O)c3ccccc3C2=O)C=C(C)N1Cc1ccco1,4.47 µM (active),
C[C@@H](/C=C\c1cccc(Oc2ccc(F)cc2)c1)N(O)C(N)=O,3.98 µM (active),
Cc1ccc(NS(=O)(=O)c2cc(C(=O)NCc3ccccn3)ccc2Cl)cc1,5.01 µM (active),
Cc1c(C(=O)N2CCCCCC2)nnn1-c1nonc1N,7.94 µM (active),
O=C(c1cnccn1)N1CCC2(CCCN(c3ncccn3)C2)CC1,inactive,
Fc1ccc(Nc2ncncc2-c2ccoc2)cc1,inactive,
CCCCCCCCCCCCCCSCC(=O)O,inactive,
O=C(c1coc2ccccc2c1=O)N1CCN(c2cccc(C(F)(F)F)c2)CC1,14.1 µM (active),
CCOC(=O)NNC1CC(=O)N(c2ccc(OC)cc2)C1=O (configuration not stated),inactive,
Cc1noc(C)c1-c1nc(N2CCOCC2)c2ccccc2n1,inactive,

Compound,AC50,"activity, negative = inhibition"
CCNc1ncc2nc(-c3cccc(C#N)c3)c(=O)n(CCC#N)c2n1,inactive,
NC(=S)NCCC[C@@H](N)C(=O)O,inactive,
COCC(=O)N1CCC2(CC1)CN(Cc1ccc(C#N)cc1)C2,inactive,
Cc1ccc(Sc2cc(Cl)nc(N)n2)cc1,inactive,
O=C(CSc1ncnc2nc[nH]c12)c1ccccc1,,6.64% [at 11.4 µM] (inactive)
CCC[C@@H]1C[C@@]1(CCC)C(NS(=O)(=O)c1cccc2cccnc12)c1ccc(Cl)cc1 (some centres not stated),3.16 µM (active),
Nc1nc(Cl)nc2c1ncn2[C@@H]1O[C@@H](COP(=O)(O)OP(=O)(O)OP(=O)(O)O)[C@@H](O)[C@H]1O,inactive,
CC(=O)OCC1=C(C(=O)O)N2C(=O)[C@@H](NC(=O)Cc3cccs3)[C@@H]2SC1,inactive,
CC(=O)/C(=N\N=C(N)N)c1ccccc1,,102% [at 11.4 µM] (inactive)
CC(C)=CCC/C(C)=C/CO/N=C1/C[C@@H](O)[C@@H](O)[C@@H]2[C@@H]3C(=O)N(C[C@@H]4CCCO4)C(=O)[C@H]3CC[C@H]12,,-12% [at 11.4 µM] (inactive)
Cc1ccc(C(c2ccc(C)o2)c2cccc([N+](=O)[O-])c2O)o1,3.55 µM (active),
O=C(c1ccc(Cl)cc1)N1CCN(C(=O)c2ccco2)CC1,inactive,
CNCC[C@H](Oc1ccccc1C)c1ccccc1,inactive,
CC(C)(C)N(NC(=O)Nc1ccccc1)C(=O)c1ccccc1Cl,11.2 µM (active),
COc1ccc(S(=O)(=O)N(CCc2ccccc2)CC(=O)N2CCOCC2)cc1,10 µM (active),
Cn1cnc([N+](=O)[O-])c1Sc1nc(N)nc2c1ncn2[C@H]1C[C@H](O)[C@@H](CO)O1,,8.27% [at 11.4 µM] (inactive)
O=C(O)CSc1cc(-c2ccccc2)nc2ccccc12,,1.28% [at 11.4 µM] (inactive)
CC(C)C(NS(=O)(=O)c1cccs1)C(=O)NCCN1CCN(c2ccccc2)CC1 (configuration not stated),14.1 µM (active),
CC(C)NC(=O)N1CC2(CCN(S(=O)(=O)c3ccccc3)CC2)C1,inactive,
CC1(C)CC(=O)c2cnc(N)nc2C1,inactive,
CN(Cc1ccco1)c1nc(-c2ccc3c(c2)OCO3)nc2ccccc12,7.94 µM (active),
